# Measured values reported in PubChem BioAssay AID1942 (Johns Hopkins Ion Channel Center, 2009).
# Screen size: about 2,400 compounds; about 580 (24%) were called active. Only a sample is shown. A number with no mark means an inactive call.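 How the source made its calls: active means activity change at or above the mean plus 3 SD of buffer wells without dofetilide, per plate; inactive means the rest.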
# Target: Potassium voltage-gated channel subfamily KQT member 2 (Rattus norvegicus) (UniProt O88943)
# Test: KCNQ2 potentiation in CHO cells – cell-based, FluxOR thallium flux, counter-screen for hERG block protector project, confirmation (AID 1942);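 further: normalized value minus buffer-control mean plus three SD of buffer wells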
# Conditions: FluxOR thallium flux fluorescence, at 10 µM, hits give high values
# Chain of Potassium voltage-gated channel subfamily KQT member 2 (Rattus norvegicus) (O88943 whole entry, looked up): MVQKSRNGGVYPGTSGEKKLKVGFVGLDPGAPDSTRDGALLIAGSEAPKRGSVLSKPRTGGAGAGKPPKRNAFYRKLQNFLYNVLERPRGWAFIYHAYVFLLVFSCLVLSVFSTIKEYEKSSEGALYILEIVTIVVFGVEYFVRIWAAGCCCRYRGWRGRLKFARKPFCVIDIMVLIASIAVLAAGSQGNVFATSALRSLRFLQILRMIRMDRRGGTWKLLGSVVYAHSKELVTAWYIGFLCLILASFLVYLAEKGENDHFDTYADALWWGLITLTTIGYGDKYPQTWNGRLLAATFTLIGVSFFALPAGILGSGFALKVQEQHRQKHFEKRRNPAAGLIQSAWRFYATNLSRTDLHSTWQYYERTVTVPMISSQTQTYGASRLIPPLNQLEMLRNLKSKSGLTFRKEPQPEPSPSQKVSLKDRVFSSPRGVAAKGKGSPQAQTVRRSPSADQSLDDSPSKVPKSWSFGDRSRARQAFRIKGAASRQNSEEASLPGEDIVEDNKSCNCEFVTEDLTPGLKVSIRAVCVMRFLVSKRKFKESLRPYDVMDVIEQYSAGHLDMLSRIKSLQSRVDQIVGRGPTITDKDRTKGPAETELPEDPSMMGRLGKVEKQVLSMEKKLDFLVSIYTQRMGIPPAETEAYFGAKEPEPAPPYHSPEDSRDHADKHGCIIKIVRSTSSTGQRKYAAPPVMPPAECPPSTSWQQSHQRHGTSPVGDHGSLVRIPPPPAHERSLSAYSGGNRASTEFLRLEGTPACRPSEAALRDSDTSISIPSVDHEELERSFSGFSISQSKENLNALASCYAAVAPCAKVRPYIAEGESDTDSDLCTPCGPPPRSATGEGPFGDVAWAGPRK
row,Compound,"activity change, less the hit threshold"
1,Cc1ccc(NC(=S)c2nc3ccccc3s2)cc1,-9.6%
2,CSc1nsc(SCC(=O)Nc2ccccc2C(=O)O)n1,-13%
3,O=C(COc1ccccc1Cl)NC(=S)Nc1ccccc1N1CCCC1,-15.7%
4,Cc1ccc(NS(=O)(=O)c2cn(C)c(=O)n(C)c2=O)c(C)c1,-0.5%
5,Cc1oc2cc(O)ccc2c(=O)c1N1C(=O)c2ccccc2C1=O,-14.7%
6,COc1cccc(-n2nc(C(=O)O)c3ccccc3c2=O)c1,3.7% (active)
7,COCCN1C(=O)c2oc3cc(C)c(C)cc3c(=O)c2C1c1ccc(O)cc1 (stereo not drawn),-0.6%
8,CS(=O)(=O)c1sc(C(=O)NC(=S)Nc2ccc(OC(F)(F)F)cc2)c2c1C=CCC2,-11%
9,CCCn1c(SCN2C(=O)c3ccccc3C2=O)nc2cc(Cl)ccc2c1=O,21.1% (active)
10,O=C(COc1coc(CN2CCc3ccccc3C2)cc1=O)Nc1cccc(Cl)c1,-26%
11,O=c1c2cc(Br)ccc2nc(-c2ccc([N+](=O)[O-])cc2)n1O,43.1% (active)
12,Cc1c(C(=O)N/N=C/c2ccccn2)nnn1-c1nonc1N,-9.3%
13,NC(=O)c1nn2c(C(F)(F)F)cc(-c3ccccc3)nc2c1Br,-18.2%
14,Cc1ccc(-c2n[nH]c(=S)nc2-c2ccc(C)cc2)cc1,-7.1%
15,O=C(O)c1cc(-c2cccc([N+](=O)[O-])c2)n[nH]1,-19.6%
16,Cc1cccc(NC(=S)NC(=O)c2cc(-c3ccccc3)nc3ccccc23)c1,-14.7%
17,COc1cccc(C=NCCCN=Cc2cccc(OC)c2O)c1O,6% (active)
18,CCC(C)NC(=O)CSc1ncnc2sccc12 (stereo not drawn),-14.8%
19,Clc1ccc(Nc2nc3cccnc3s2)cc1,-20.7%
20,CC(C)(C)c1ccc(C(=O)CC(=O)c2cc(Cl)ccc2O)cc1,-11.6%
21,O=C(Nc1c[nH]c(=O)[nH]c1=O)c1ccc2c(c1)C(=O)N(c1cccc([N+](=O)[O-])c1)C2=O,-9.9%
22,Cc1n[nH]c(C)c1CCNC(=O)C1CCC(=O)N(Cc2ccccc2F)C1 (stereo not drawn),-14%
23,CN(C)c1oc(-c2ccccc2[N+](=O)[O-])nc1C#N,-6.7%
24,Cc1cc(OCc2ccc(C(=O)Nc3ccc(C(=O)O)cc3)o2)ccc1Cl,-15.9%
25,CCOC(=O)/C(C)=N/NC(=O)c1cccc([N+](=O)[O-])c1,5.2% (active)

row,Compound,"activity change, less the hit threshold"
1,O=C(NC(=S)N1CCCc2ccccc21)c1ccc(Br)cc1,18.2% (active)
2,O=C(Nc1ccc(NC(=O)C2CC2)nc1)c1cccs1,-16.2%
3,Cc1ccc(C)c(NC(=O)C2C3CCCC2C3c2ccccc2)c1 (stereo not drawn),-4.2%
4,CC(C)(C)NC(=O)C(=O)NNC(=O)COc1ccc(Br)cc1,41.1% (active)
5,COc1ccc(/C=C2/S/C(=N/N=C3\CC4CCC3(C)C4(C)C)NC2=O)cc1 (stereo not drawn),-9.1%
6,N=C1SCC(=O)N1c1ncc(Cc2ccccc2Cl)s1,-20.8%
7,CCOc1c(OC)ccc2c3c(c(=O)oc12)CCCC3,-8.2%
8,CC(C)NC(=S)N/N=C/c1ccc(C(C)(C)C)cc1,-8.8%
9,COc1ccccc1-n1cnc2cc(NS(=O)(=O)c3ccc(Br)cc3)ccc21,-25.5%
10,Cc1ccc(S(=O)(=O)Nc2ccc(O)c3ccccc23)c(C)c1,-27%
11,Cc1ccc(NC(=O)CSc2nnc(-c3cccnc3)n2-c2ccc(C)cc2)cc1,-17.2%
12,CCOC(=O)c1c(C)cccc1OCC(N)=O,-12.7%
13,CCCSc1cc(NCCOC(C)=O)c([N+](=O)[O-])c2nonc12,-13.1%
14,Cc1ccc2c(c1)C1CN(C)CCC1N2C(=S)NC(=O)c1ccc(Br)cc1 (stereo not drawn),-7%
15,O=C(NC(=S)N1CCCCCC1)c1ccc(Cl)cc1Cl,7.1% (active)
16,COc1cc(NC(=O)CSc2ncnc3sc4c(c23)CCC(C)C4)c(C(=O)O)cc1OC (stereo not drawn),89.6% (active)
17,O=c1c(O)c(-c2ccc3c(c2)OCO3)oc2ccccc12,12% (active)
18,CCn1nnnc1SCC(=O)N1c2ccccc2Sc2ccccc21,-16.2%
19,O=C(N/N=C/C(Cl)=C/c1ccc([N+](=O)[O-])cc1)C(=O)Nc1ccc(C(=O)O)cc1,-18.4%
20,O=C1c2ccccc2C(=O)N1c1cccnc1,-14.6%
21,C/C(=N\NC(N)=S)c1cccnc1,-17.7%
22,C=CCN1C(=O)C(Cc2ccc(OCC)cc2)SC1=Nc1ccc(C(=O)O)cc1 (stereo not drawn),-15.5%
23,COC(=O)C1CCCN1C(=O)COc1ccc(Cl)cc1Br (stereo not drawn),8.6% (active)
24,Cc1cccc(N2CCN(C(=O)Cc3c(C(=O)O)[nH]c4ccc(Cl)cc34)CC2)c1C,16.8% (active)
25,Nc1ccc(NC(=O)Nc2ccc(N)cc2)cc1,-14.5%

row,Compound,"activity change, less the hit threshold"
1,COCC(=O)N(Cc1ccco1)c1nnc(C2CCOC2)s1 (stereo not drawn),-22.7%
2,CCCCC(=O)Nc1cccc(C(=O)Nc2ccccc2C(=O)O)c1,-4%
3,COc1cccc(NC(=S)NC(C)c2ccc(OC)c(OC)c2)c1 (stereo not drawn),-23.4%
4,Cc1[nH]n2c(=O)cc(C(C)C)nc2c1-c1ccccc1,-3.3%
5,Cc1cc2ccccn2c1C(=S)NC(=O)c1ccccc1,40.3% (active)
6,Cc1csc2c(N3CCCCC3)ncnc12,3.5% (active)
7,Cc1ccc(NC(=S)NC(=O)c2ccc(Br)o2)c(C)c1,8.1% (active)
8,S=c1[nH]nc(-c2cccs2)n1/N=C/c1c(Cl)cccc1Cl,13.1% (active)
9,CCOC(=O)C1=NN(C(=O)c2ccc(OC)cc2)C(O)(c2ccc(Cl)cc2)C1 (stereo not drawn),71.1% (active)
10,CCc1noc(C)c1C(=O)N1CCCC(N2CCN(c3ccccc3F)CC2)C1 (stereo not drawn),-14.7%
11,C=CCSc1nc2sc3c(c2c(=O)n1CC)CCc1ccccc1-3,11.4% (active)
12,CCOC(=O)c1cnc(-n2nc(C)cc2C)nc1Nc1cccc(C(=O)O)c1,-13.4%
13,Cc1cc(OCC(=O)Nc2cc(S(=O)(=O)N3CCOCC3)ccc2N2CCCC2)ccc1C(C)C,-14.1%
14,Cc1cc(C=O)c2c(c1)C=CC1(Oc3ccccc3C(=O)N1C)O2 (stereo not drawn),-0.3%
15,Cc1cccc(C)c1NC(=S)NC(=O)c1ccc(Br)o1,66.5% (active)
16,COc1ccc(S(=O)(=O)Nc2cccnc2)cc1,-17.2%
17,COc1cccc(OC)c1OCCOCCN1CCN(C)CC1,-21%
18,CCOC(=O)N1CCN(C(=O)CCn2c(=S)[nH]c3ccsc3c2=O)CC1,-2.5%
19,Cc1csc(NC(=S)NC(=O)c2ccccc2)n1,7.2% (active)
20,Cc1cc(C(=O)NNC(=O)c2cccs2)nn1C(C)(C)C,-14.9%
21,CCCn1c(SC(C)C(=O)N2CCOCC2)nc2ccc(Br)cc2c1=O (stereo not drawn),-15.9%
22,CCC(c1nnc(SCC(=O)NCCc2ccc(Cl)cc2Cl)o1)N(C)C (stereo not drawn),-31.5%
23,Cc1c(Cl)cccc1NC(=S)N=Nc1c(O)n(CN2CCOCC2)c2ccccc12,4.9% (active)
24,CN(C)CCOC(=O)C1(c2ccccc2)CCCC1,-12.9%
25,O=C(Cn1cnc2ccccc21)c1ccccc1,-11.5%

row,Compound,"activity change, less the hit threshold"
1,O=[N+]([O-])c1cc(Cl)cc(/C=N/NC(=S)Nc2ccc(S(=O)(=O)N3CCOCC3)cc2)c1O,29.8% (active)
2,CCc1nnc(NC(=O)c2c(C)nn(-c3ccccc3)c2Cl)s1,-4.8%
3,CC(=O)c1c(N2CCN(Cc3ccccc3)CC2)[nH]c(-c2ccccc2)nc1=S,22.7% (active)
4,O=C(COc1ccc([N+](=O)[O-])cc1)Nc1cccnc1,-27.2%
5,ON/C=N/C(=S)Nc1ncc(C(F)(F)F)cc1Cl,26.3% (active)
6,Cc1cccc(-n2cc(-c3ccccc3)[nH]c2=S)c1,-16.2%
7,S=c1[nH]c2ccc(Cl)cc2s1,101% (active)
8,CCC(=O)NC(c1cccs1)c1ccc2cccnc2c1O (stereo not drawn),-16.7%
9,CCC(C)N(C(=O)CSc1nnc(NC(C)C)s1)C1CCS(=O)(=O)C1 (stereo not drawn),-15.4%
10,CCOC(=O)c1cccc(C(=O)Nc2nc3ccc(OC)cc3s2)n1,-15.8%
11,Cc1cccc(-n2c(=S)[nH]c3sc4c(c3c2=O)CCc2ccccc2-4)c1,-19.9%
12,CCOc1ccc2nc(/N=C/c3nc(-c4ccc(Br)cc4)oc3O)sc2c1,-9.3%
13,COc1ccc(CC(=O)Nc2ccc(-c3noc(-c4ccccc4OC)n3)cc2)cc1,-16.7%
14,O=C(COC(=O)c1cc(S(=O)(=O)NCc2ccccc2)ccc1O)NCc1ccccc1,-13.2%
15,CC(C)OC(=O)CSc1nnc(C2CCCCC2)n1N,-21.8%
16,COC(=O)c1c(NC(=O)CN2CCOCC2)sc2c1CCC(C)C2 (stereo not drawn),-9.9%
17,CC(=O)C1C(=O)c2c(cccc2[N+](=O)[O-])C1=Nc1ccccc1C (stereo not drawn),-21.7%
18,O=C(Nc1ccc(Cl)cc1)Nn1cnnc1,-22.2%
19,COc1cc(NC(=O)c2cc(-c3cccnc3)nc3ccc(C)cc23)c(OC)cc1Cl,-13.9%
20,Cc1ccc2nc(NC(=S)NC(=O)c3ccco3)sc2c1,-6.5%
21,O=C(CSc1cn(CC(=O)N2CCCC2)c2ccccc12)NCC1CCCO1 (stereo not drawn),-27.5%
22,Cc1ccc(C(C)C)cc1S(=O)(=O)NC1CC(C)(C)NC(C)(C)C1,-26%
23,CN(C)NC(=O)C(NC(=O)c1ccc(N)cc1)C12CC3CC(CC(C3)C1)C2 (stereo not drawn),-13.9%
